Screen size: about 140,000 compounds; about 2,100 (1.5%) were called active. What follows is part of a selection rich in actives, with near analogues and random picks from the rest. Values without a mark were called inactive. Rule as the data show it: active = protection mostly above about 24% (no sharp cut-off); inactive = mostly below about 26%.
Test: blockers of measles virus-induced cell death – single point, MLSMR library, absorbance, measles RdRp inhibitor project, primary screen (AID 841)
Details: Measles virus-infected cells, CPE protection, at 4 µM, stronger effect = higher value

| SMILES | protection (pct of control) |
| --- | --- |
| COc1ccccc1-c1nnc(SCC(=O)Nc2cc(C)on2)o1 | 14.9% |
| CCCCC(NS(=O)(=O)c1ccc(C)cc1)C(=O)Oc1ccc2c3c(c(=O)oc2c1)CCC3 (centres undefined) | 9.68% |
| CN(Cc1ccccc1)C(=O)COC(=O)c1ccccc1Nc1ccccc1 | 18.6% |
| COc1ccc(NC(=O)Cn2c(=O)n(Cc3ccco3)c(=O)c3ccccc32)cc1 | 4.73% |
| COc1ccc(C(=O)N(Cc2ccc(N(C)C)cc2)C2CCS(=O)(=O)C2)cc1 (centres undefined) | 1.51% |
| Cc1nc2ccccc2c2oc(C(=O)NCC3CCCO3)cc12 (centres undefined) | 13.5% |
| NC1=NC(=O)C(Cc2cccc(Cl)c2Cl)S1 (centres undefined) | 22.3% |
| COc1ccc(CCNC(=O)C2CCN(c3nn4c(=O)cc(C)nc4s3)CC2)cc1OC | 0.06% |
| Cc1c(C(=O)N2CCOCC2)[nH]c2ccc(OCc3ccccc3)cc12 | 11.5% |
| CCN(CC)C(=O)c1sc(NC(=O)c2ccco2)c(C#N)c1C | 10.4% |
| CCCCOc1ccc(CSC(=N)N)cc1[N+](=O)[O-] | 23.1% |
| CCCCCC(=O)Nc1ccc(C(=O)N/N=C/c2ccc([N+](=O)[O-])cc2)cc1 | 25.1% |
| O=C(C(Cl)Cl)N1CCN(c2ccccn2)CC1 | 29.5% (active) |
| O=C(Cn1nc(Cc2cccnc2)c2ccccc2c1=O)NCC1CCCO1 (centres undefined) | 2.54% |
| CCOC(=O)C1CCN(C(=O)/C=C/c2cc(OC)c(OC)c(OC)c2)CC1 | 18% |
| CC1CN(S(=O)(=O)c2ccc(C(=O)Nc3sccc3C(N)=O)cc2)CC(C)O1 (centres undefined) | 9.47% |
| COc1ccccc1-c1nnc(NC(=O)c2ccc3ncsc3c2)o1 | 19.4% |
| Cc1cc(C)c(S(=O)(=O)c2ccccc2)c(OC(=O)c2c(F)cccc2Cl)n1 | 38.9% (active) |
| O=C(CCl)NNc1cccc(Cl)n1 | 28.9% (active) |
| CC1(C)C=C2[C@H]3CC[C@@H]4[C@@]5(C)CCC(=O)C(C)(C)[C@@H]5CC[C@@]4(C)[C@]3(C)CC[C@@]2(C(=O)O)CC1 | 44.7% (active) |
| CC(OC(=O)CNS(=O)(=O)/C=C/c1ccccc1)C(=O)Nc1ccc(S(=O)(=O)N2CCCC2)cc1 (centres undefined) | 8.77% |
| CCOc1cc(/C=N/O)ccc1OCc1ccccc1F | 36.5% (active) |
| Cc1cccc(OCCNC(=S)NC(=O)c2cccnc2)c1 | 16.7% |
| CC(=C1C(=O)c2ccccc2C1=O)N1CCN(c2ccccn2)CC1 | 4% |
| FC(F)(F)c1nnc2ccc(N3CCN(c4ccccc4)CC3)nn12 | 1.66% |

| SMILES | protection (pct of control) |
| --- | --- |
| CC(C)C(=O)Nc1ccc(C(=O)NNC(=O)c2cccs2)cc1 | 6.3% |
| O=C(OCC(O)C(O)COC(=O)c1ccccc1)c1ccccc1 (centres undefined) | 37.5% (active) |
| CCCCN=C(N)/C(C(=O)OCC)=C(\O)c1ccc(OC)cc1 | 6.3% |
| COc1ccc(/C=C/C(=O)OCC(=O)Nc2cccc(Oc3ccccc3)c2)c(OC)c1 | 22.7% |
| CC(Oc1ccccc1F)C(=O)NN (centres undefined) | 17.6% |
| COCCOC(=O)c1c(C)oc2cc(Br)c(OCC(N)=O)cc12 | 16.4% |
| COC(=O)C(C)Oc1ccc2c(-c3cccc([N+](=O)[O-])c3)cc(=O)oc2c1 (centres undefined) | 4.97% |
| COC(=O)c1ccc(NCC(=O)c2ccccc2)cc1 | 2.68% |
| Fc1c(F)c(C(F)(F)F)c(F)c(F)c1N1CCN(c2ccc3nnc(C(F)(F)F)n3n2)CC1 | 52.3% (active) |
| CCCSc1nc2c(c(=O)n(C)c(=O)n2C)n1Cc1ccc(C)cc1 | 16.6% |
| Cc1ccc(-c2nc3ccccc3[nH]2)cc1NC(=O)c1sc2ccccc2c1Cl | 80.8% (active) |
| Cn1cccc1C(=O)Nc1nccs1 | 0.78% |
| CCC(C)NC(=O)c1ccc(N2CCC3(CC2)OCCO3)c([N+](=O)[O-])c1 (centres undefined) | 13.6% |
| CCOc1ccc(Br)cc1CSC(=N)N | 25.8% (active) |
| O=C(CN1CCc2ccccc21)NC(c1ccccc1)c1ccccc1 | 11.6% |
| CC1(C)CC(=O)C(C=NCCC2=CCCCC2)=C(O)C1 | 36.1% (active) |
| COc1cc(C2CC(=O)c3cnc(NC(C)=O)nc3C2)cc(OC)c1OC (centres undefined) | 62.5% (active) |
| CC(C)C(C)(C#N)NC(=O)CSc1nc2scc(-c3ccccc3)c2c(=O)[nH]1 (centres undefined) | 8.49% |
| CC1CCCN(S(=O)(=O)c2ccc(N(C(=O)c3cnccn3)C(C(=O)NC3CCCCC3)c3cccs3)cc2)C1 (centres undefined) | 5.77% |
| Cc1nn(-c2ccccc2)c(Cl)c1C(=O)Nc1ccccc1 | 5.22% |
| CCC(=O)N1c2ccc(S(=O)(=O)CCC(=O)N3CCN(c4ccccc4)CC3)cc2CC1C (centres undefined) | 8.07% |
| CCOCC(=O)Nc1sc2c(c1C(=O)OCC)CCCC2 | 7.18% |
| Cc1ccccc1N(C(=O)Cc1cccs1)C(C(=O)NC1CCCCC1)c1cn(C)nc1C (centres undefined) | 20.1% |
| CCOC(=O)c1c(NC(=O)c2ccc(Br)o2)sc2c1CCCC2 | 27.8% (active) |
| Cc1ccc(NC(=O)CN(C)Cc2ccc(F)cc2)c([N+](=O)[O-])c1 | 64.2% (active) |

| SMILES | protection (pct of control) |
| --- | --- |
| Cc1ccc(-c2cc(N)on2)cc1 | 16.5% |
| CN(c1ccccc1)S(=O)(=O)c1cccc(NC(=O)Cc2c(F)cccc2Cl)c1 | 5.27% |
| CCCCc1ccc(NC(=S)N2CCCC(CO)C2)cc1 (centres undefined) | 11.5% |
| O=C(Nc1ccn(Cc2ccccc2)n1)c1n[nH]c([N+](=O)[O-])c1Cl | 4.93% |
| COc1ccc(OC)c(/C=N/NC(=O)CSc2nnc(C)n2-c2ccccc2)c1 | 6.95% |
| Cc1ccc(S(=O)(=O)Nc2nc(C)cc(N/N=C/c3ccc(O)cc3)n2)cc1 | 10.3% |
| COc1ccccc1Oc1ccc(N/C=C2/CCCC2=O)cc1 | 24.8% |
| O=C(NCC1CCCO1)c1ccc2ccccc2n1 (centres undefined) | 9.11% |
| O=C(N/N=C\c1ccc(Br)cc1)c1ccc(Cn2cccn2)o1 | 5.4% |
| COc1ccc(OC)c(C2C3=C(N=c4s/c(=C\c5cccc(O)c5)c(=O)n42)c2ccccc2CC3)c1 (centres undefined) | 10.7% |
| O=C(CSc1ccc(-c2ccc(F)cc2)nn1)Nc1ccc2c(c1)OCCO2 | 9.34% |
| C/C(Cc1ccccc1)=N\NC(=O)CNC(=O)c1cccc(Br)c1 | 4.73% |
| COC(=O)[C@H](C)[C@H]1C[C@]1(C)[C@H](NC(=O)OCc1ccccc1)c1ccccc1 | 3.04% |
| CCn1nc(C(=O)OCC(=O)N2c3ccccc3CC2C)c2ccccc2c1=O (centres undefined) | 10.5% |
| Cc1ccc(-c2csc(SCC(=O)Nc3cc(C)on3)n2)cc1 | 7.27% |
| COc1cc(/C=N/n2c(C)n[nH]c2=S)ccc1OCc1ccccc1 | 79.2% (active) |
| COCCCNC(=S)NC(=O)c1ccc([N+](=O)[O-])cc1 | 65.1% (active) |
| COc1ccccc1NC(=O)CSc1nnc(Cc2cccn2C)n1-c1ccc(F)cc1 | 15.6% |
| CCc1nc(Nc2ccc3nccnc3c2)c2oc3ccccc3c2n1 | 5.78% |
| NC(=O)CCC(NS(=O)(=O)c1ccc(Cl)cc1)C(=O)NCc1ccccc1Cl (centres undefined) | 5.12% |
| COC(=O)[C@H](Cc1ccccc1)NC(=O)[C@@H]1C[C@H]1[C@@H](NC(=O)OCc1ccccc1)c1ccccc1 | 49.5% (active) |
| Cc1cc(=O)oc2ccc(OCC(=O)O)cc12 | 16.4% |
| O=C(CCSCCc1ccccn1)Nc1nccs1 | 45.9% (active) |
| CCc1ccc2nc3sc(C(=O)Nc4nnc(CC)s4)c(N)c3cc2c1 | 1.37% |
| N#CC1(NC(=O)COc2ccc3oc4ccccc4c3c2)CCCCC1 | 21.4% |

| SMILES | protection (pct of control) |
| --- | --- |
| Cc1ccc(C(=O)NCC2CCCO2)o1 (centres undefined) | 45.6% (active) |
| COc1ccc(-c2csc(NC(=O)CCCc3cccs3)n2)cc1 | 37.9% |
| COc1ccc([C@H]2[C@H](C(C)=O)N3N=Cc4ccccc4C3C23C(=O)OC(C)(C)OC3=O)cc1 (some centres undefined) | 9.43% |
| COC(=O)c1ccccc1NC(=O)CSc1nnnn1C | 30.8% |
| COC(=O)c1ccc(NC(=O)CSc2nnc(Cc3cccn3C)n2-c2ccc(F)cc2)cc1 | 43.4% (active) |
| COc1ccc(NC(=O)c2sc(N3CCOCC3)nc2-c2ccccc2)c(OC)c1 | 7.3% |
| Cc1cc(C)nc(SC2CCCCC2NS(=O)(=O)c2ccc(Cl)cc2)n1 (centres undefined) | 24.5% |
| Cc1ccccc1C(OCCN(C)C)C1CCCCC1 (centres undefined) | 53.1% (active) |
| CCNC(=S)N1CCN(C(=O)c2ccco2)CC1 | 9.63% |
| Cc1noc(C)c1COC(=O)Cn1c(C)nc2ccccc21 | 7.94% |
| C=CCSc1nnc(Cn2c(=O)sc3ccccc32)n1C | 12.3% |
| CCn1c2ccccc2c2cc(NC(=O)COC(=O)c3ccccc3Br)ccc21 | 15.5% |
| O=C(Nc1ccn(Cc2ccc(F)cc2)n1)c1ccncc1 | 61.8% (active) |
| CCCCNS(=O)(=O)c1ccc2nc(SCC(=O)Nc3cc(C)cc(C)c3)[nH]c2c1 | 6.86% |
| CCCOC(=O)c1[nH]c2c(c1C)C(=O)CC(c1cc(OC)c(OC)c(OC)c1)C2 (centres undefined) | 2.5% |
| CCOC(=O)Cc1csc(SCC(=O)NC(C)C23CC4CC(CC(C4)C2)C3)n1 (centres undefined) | 4.07% |
| O=C(N/N=C/c1cc([N+](=O)[O-])ccc1O)/C(=C\c1cccs1)NC(=O)c1ccccc1 | 3.64% |
| O=C(NC(=S)N1CCN(Cc2ccccc2)CC1)c1ccccc1 | 18% |
| Cc1cc(=O)n2nc(N3CCCC(C(=O)N4CCN(C)CC4)C3)sc2n1 (centres undefined) | 14.9% |
| O=C(COc1ccccc1)NCc1ccc2c(c1)OCO2 | 17.1% |
| CC(C)c1nccn1S(=O)(=O)c1cc([N+](=O)[O-])ccc1Cl | 14.2% |
| Cc1ccc(-c2nn(-c3ccccc3)cc2/C=N/NC(=O)c2ccc3c(c2)OCO3)cc1 | 11.1% |
| CCCCCOc1ccc(/C=C/C(=O)NCCc2nc3ccccc3[nH]2)cc1OC | 1.18% |
| Cc1ccc(S(=O)(=O)N2CCOCC2)cc1C(=O)NC(=S)N(Cc1ccccc1)C(C)C | 21.7% |

From PubChem BioAssay AID841 (Emory University Molecular Libraries Screening Center, 2007)
